Results filed as inconclusive are left out. The source holds several records for some structures; these can differ, active in one and inactive in another. Activity calls are given as the source filed them. Calls come from the whole dose curve; as a rule, active = well fitted curve in the direction sought with a large enough effect; inconclusive = small, poorly fitted or top-dose-only effect, or another doubt; inactive = no such curve, though single readings can be large; an effect the other way counts as inactive or inconclusive.

For 13 compounds, Potency and activity (max response) results are on record in PubChem BioAssay (NCATS).

The nature of assay [1]: Quantitative highthroughput screen to assess conditional lethalithy of NOMO1 cells grown in RPMI1640 with untreated serum (RPMI+s) (AID 1963876).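 For viability: 100% = DMSO wells and 0% = empty wells without cells.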 Note: nearly all actives have a fitted effect of over 35% in size. Note: potency is the fitted concentration of half-maximal effect. The procedure, abridged: (§1)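 Each medium arm—HPLM with 10% dialyzed FBS, or RPMI1640 with 5 mM glucose and 10% untreated or dialyzed FBS—was screened against an 11-point, 3-fold compound titration for 48 h at 37 °C, with CellTiter-Glo luminescence as endpoint.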

Assay [2] in a line: Quantitative highthroughput screen to assess conditional lethalithy of NOMO1 cells grown in RPMI1640 with dialyzed fetal bovine serum (RPMI+ds) (AID 1963877).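 For viability: series mostly up to about 46 µM; 100% = DMSO control wells and 0% = empty wells.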 Note: nearly all actives have a fitted effect of over 30% in size. Note: potency is the fitted concentration of half-maximal effect. The method in brief:
as §1

The nature of assay [3]: Quantitative highthroughput screen to assess conditional lethalithy of NOMO1 cells grown in Human Plasma-Like Medium with dialyzed fetal bovine serum (HPLM+ds) (AID 1963878).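 For viability: 100% = DMSO wells and 0% = empty wells on each plate.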 Note: nearly all actives have a fitted effect of over 35% in size. Note: potency is the fitted concentration of half-maximal effect. The method in brief:
as §1

Assay [4] in a line: Quantitative highthroughput screen to assess conditional lethalithy of P12 Ichikawa cells grown in Human Plasma-Like Medium with dialyzed fetal bovine serum (HPLM+ds) (AID 1963879). For viability: series mostly up to about 46 µM. Note: nearly all actives have a fitted effect of over 35% in size. Note: potency is the fitted concentration of half-maximal effect. The note with it: Potency: viability. The method in brief:
as §1

Assay [5] can be described thus: Quantitative highthroughput screen to assess conditional lethalithy of P12 Ichikawa cells grown in RPMI1640 with dialyzed fetal bovine serum (RPMI+ds) (AID 1963880).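 For viability: 100% = DMSO wells and 0% = empty wells on each plate.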 Note: nearly all actives have a fitted effect of over 35% in size. Note: potency is the fitted concentration of half-maximal effect. The note with it: Potency: P12-Ichikawa viability. The procedure, abridged: as §1
Assay [6] in a line: Quantitative highthroughput screen to assess conditional lethalithy of P12 Ichikawa cells grown in RPMI1640 with untreated serum (RPMI+s) (AID 1963881).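 For viability: series mostly up to about 46 µM; 100% = DMSO wells and 0% = empty wells without cells.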 Note: nearly all actives have a fitted effect of over 35% in size. Note: potency is the fitted concentration of half-maximal effect. Conditions: Potency: viability. The method in brief:
as §1

The nature of assay [7]: Quantitative highthroughput screen to assess conditional lethalithy of SEM cells grown in Human Plasma-Like Medium with dialyzed fetal bovine serum (HPLM+ds) (AID 1963882). For viability: series mostly up to about 46 µM. Note: nearly all actives have a fitted effect of over 35% in size. Note: potency is the fitted concentration of half-maximal effect. The procedure, abridged:
as §1

The nature of assay [8]: Quantitative highthroughput screen to assess conditional lethalithy of SEM cells grown in RPMI1640 with unreated serum (RPMI+s) (AID 1963883).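 For viability: 100% = DMSO wells and 0% = empty wells without cells.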 Note: nearly all actives have a fitted effect of over 35% in size. Note: potency is the fitted concentration of half-maximal effect. The procedure, abridged: as §1
The nature of assay [9]: Quantitative highthroughput screen to assess conditional lethalithy of SEM cells grown in RPMI1640 with dialyzed fetal bovine serum (RPMI+ds) (AID 1963884).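 For viability: series mostly up to about 46 µM; 100% = DMSO control wells and 0% = empty wells without cells.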 Note: nearly all actives have a fitted effect of over 35% in size. Note: potency is the fitted concentration of half-maximal effect. The method in brief: as §1
Assay [10] is described as follows: Cellular viability qHTS for adrenocortical cancer (ACC) cell line SW-13 (AID 1963989).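 For activity (max response): cells grown in serum-free medium with ITS supplement; % is set by controls: 0 for no effect and ±100 for the full control effect.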 Note: nearly all actives have a fitted effect of over 65% in size. Note: potency is the fitted concentration of half-maximal effect. The note with it: SW-13 ACC cells viability, CellTiter-Glo, 48 h; activity (max response): stronger effect = lower value. The method in brief:
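Viability was read as CellTiter-Glo luminescence after 48 h compound treatment (up to 46 uM final) of SW-13 cells grown serum-free; titration curves were fit with a four-parameter logistic model to give IC50 and efficacy.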
For orientation: qHTS replaces the single test concentration by a dilution series.

Assay [11] can be described thus: Cellular viability qHTS for adrenocortical cancer (ACC) cell line NCI-H295R (AID 1963990).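 Note: 0% = DMSO only wells and -100% = full killing with cytotoxic reference compound; nearly all actives have a fitted effect of over 60% in size.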 The procedure, abridged:
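CellTiter-Glo ATP luminescence, read 48 h after compound addition, measured viability of NCI-H295R adrenocortical cells grown serum-free with ITS. Final concentrations spanned up to 46 uM. Data normalized to DMSO and doxorubicin, fitted for IC50 and maximal response.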

Consider `COc1ccc(-n2c(C)c([N+](=O)[O-])c3ccc(O)cc32)cc1`, for which the Potency entry in [1], in [2], in assay [3], in assay [4], in assay [5] and in assay [6] was “inactive” in each case. Further, the Potency entry in assay [7], in assay [8], in assay [9] and in [11] was “inactive” each time. Moreover, in [10], the activity (max response) is 3.14% (inactive).
On to `C=C1c2cccc(O)c2C(O)=C2C(=O)[C@@]3(O)C(O)=C(C(N)=O)C(=O)[C@@H](N(C)C)[C@@H]3[C@@H](O)[C@H]12`, for which the Potency result in [1], in assay [2], in assay [3], in assay [4], in assay [5] and in [6] was “inactive” each time. Besides, the Potency result in assay [7], in [8], in assay [9] and in [11] was “inactive” throughout. Further, the activity (max response) in assay [10] was -8.37% (inactive).
As for `C[C@@H]1CC=CC=CC=CC=C[C@@H](O[C@@H]2O[C@H](C)[C@@H](O)[C@H](N)[C@H]2O)C[C@@H]2O[C@](O)(C[C@@H](O)C[C@@H]3O[C@@H]3C=CC(=O)O1)C[C@H](O)[C@@H]2C(=O)O`, the Potency result in [1], in [2], in [3], in [4], in assay [5] and in assay [6] was “inactive” each time. For the same compound, the Potency entry in assay [7], in assay [8] and in assay [9] was “inactive” throughout.
For `CC(C)(O)CC[C@@H](O)[C@](C)(O)[C@H]1CC[C@@]2(O)C3=CC(=O)[C@@H]4C[C@@H](O)[C@@H](O)C[C@]4(C)[C@@H]3CC[C@]12C`, the Potency entry in assay [1], in [2], in [3], in [4], in assay [5] and in [6] was “inactive” in each case. Moreover, the Potency result in assay [7], in assay [8] and in assay [9] was “inactive” each time.
Consider `C[C@H](NCc1ccc2c(c1)nc(NC(=O)c1ccc(-c3cn[nH]c3)s1)n2CCc1ccccc1)C(C)(C)C`, for which the Potency in [1] is 9350 nM (active); in assay [2], 6.62 µM (active); in assay [3], 5900 nM (active); in [4] it was 11800 nM (active); in assay [5], 11800 nM (active); in assay [6], 9350 nM (active). The Potency in assay [7] was 469 nM (active); in assay [8] it was 526 nM (active); in assay [9] it was 74.3 nM (active).
As for `Cc1[nH]nc2ccc(-c3cncc(OC[C@@H](N)Cc4ccccc4)c3)cc12`, the Potency in assay [1] was 2960 nM (active); in [2], 2.35 µM (active); in assay [3], 1660 nM (active); in assay [4], 4180 nM (active); in assay [5], 3320 nM (active); in [6], 2960 nM (active). Further, the Potency in assay [7] is 1180 nM (active); in assay [8], 2090 nM (active); in assay [9] it was 2350 nM (active); in assay [10], 562 nM (active).
Turning to `C[C@@H]1CCO[C@H]2Cn3cc(C(=O)NCc4ccc(F)cc4F)c(=O)c(O)c3C(=O)N12`, the Potency result in [1], in [2], in assay [3], in assay [4], in assay [5] and in assay [6] was “inactive” in each case. The Potency entry in assay [7], in assay [8] and in assay [9] was “inactive” in each case.
`CC(C)c1nc(CN(C)C(=O)N[C@H](C(=O)N[C@@H](Cc2ccccc2)C[C@H](O)[C@H](Cc2ccccc2)NC(=O)OCc2cncs2)C(C)C)cs1`: the Potency result in [1], in assay [2], in [3], in assay [4], in [5] and in assay [6] was “inactive” each time. In addition, the Potency entry in [7], in assay [8] and in assay [9] was “inactive” throughout.
In the case of `O=C(C=Cc1ccc(CN(CCO)CCc2c[nH]c3ccccc23)cc1)NO`, the Potency in assay [1] was 590 nM (active); in [2] it was 0.743 µM (active); in [3], 590 nM (active); in [4], 418 nM (active); in [5] it was 418 nM (active); in [6] it was 332 nM (active). Moreover, the Potency in [7] was 264 nM (active); in assay [8], 264 nM (active); in assay [9], 296 nM (active).
Turning to `Cc1csc(NC(=O)c2sc3nc4c(c(C(F)(F)F)c3c2N)CCC4)n1`, the Potency entry in [1], in assay [2], in assay [3], in assay [4], in assay [5] and in [6] was “inactive” in each case. In addition, the Potency entry in [7], in [8], in [9] and in assay [11] was “inactive” throughout. In addition, the activity (max response) in assay [10] is -2.72% (inactive).
In the case of `CC(C=CC1=C(C)CCCC1(C)C)=CC=CC(C)=CC(=O)O`, the Potency result in [1], in assay [3], in assay [4], in [5], in assay [6] and in [7] was “inactive” in each case. Further, the Potency entry in assay [8] and in assay [9] was “inactive” throughout. Further, in assay [2], the Potency was 833 nM (active) and inactive.
As for `COc1cc2ncn(-c3cc(OCc4ccccc4S(C)(=O)=O)c(C#N)s3)c2cc1OC`, the Potency entry in assay [1], in [2], in assay [3], in assay [4], in assay [5] and in assay [6] was “inactive” in each case. Further, the Potency entry in assay [7], in assay [8] and in [9] was “inactive” in each case. Further, the activity (max response) in assay [10] is -11.8% (inactive).
For `COc1cccc2c1C(=O)c1c(O)c3c(c(O)c1C2=O)C[C@@](O)(C(=O)CO)C[C@H]3O[C@H]1C[C@H](N)[C@H](O)[C@H](C)O1`, the Potency was 2960 nM (active) in [1]; 2.96 µM (active) in [2]; 2350 nM (active) in [3]; 1660 nM (active) in assay [4]; 2090 nM (active) in assay [5]; 1320 nM (active) in assay [6]. The Potency in assay [7] is 469 nM (active); in [8], 418 nM (active); in assay [9] it was 372 nM (active).
